Measurements reported in PubChem BioAssay (NCATS).
Several values for one entry are separate records, joined by “and”; a condition that tells them apart may be missing. Equal values may be shown once. Results filed as inconclusive are left out. Activity calls are given as the source filed them. Unless noted, the call rests on the fitted dose curve.

Assays:
[1] = biological target: Estrogen receptor (Homo sapiens) (UniProt P03372); experiment: qHTS assay for small molecule agonists of estrogen receptor alpha signaling (AID 588514); conditions: ER-alpha-UAS-bla HEK293, beta-lactamase ratio, 18 h; series mostly up to 76.8 µM;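 further: 0% = vehicle only and 100% = reference agonist; nearly all actives have a fitted effect of over 70% in size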
How it was run: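 Fluorescence from CCF4 cleavage reports ER-alpha-driven beta-lactamase expression in HEK 293 cells treated 18 hrs at 37 C. Data normalized to 17-beta-estradiol (20 nM) and DMSO, fitted to Hill equation.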

[2] = biological target: Peroxisome proliferator-activated receptor gamma (Homo sapiens) (UniProt P37231); experiment: qHTS assay for small molecule antagonists of peroxisome proliferator-activated receptor gamma signaling (AID 588537; active means well fitted inhibition curve with a large enough effect in the signal ratio, with a control signal flat, not every such curve was filed as active; the % refers to the signal ratio;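 further: reporter cells co-stimulated with 50 nM rosiglitazone agonist during compound treatment; % of control where 0% means no effect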); conditions: HEK293 PPARg-UAS-bla, beta-lactamase ratio, antagonist mode; series mostly up to 76.8 µM
How it was run: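 Read-out: CCF4 fluorescence (ex 405, em 460/530 nm) after 2 h at RT. Cells were HEK293 carrying a UAS-bla reporter and treated 16 h at 37 C with compound plus rosiglitazone (50 nM final). Normalized to rosiglitazone and DMSO.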

[3] = biological target: Vitamin D3 receptor (Homo sapiens) (UniProt P11473); experiment: qHTS assay for small molecule antagonists of vitamin D receptor signaling (AID 588541); conditions: HEK293T VDR-UAS-bla, beta-lactamase ratio, antagonist mode; series mostly up to 76.7 µM;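 further: receptor activated by calcitriol during compound treatment; on the % scale 0 is the no-effect control and ±100 the full control effect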
How it was run: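 VDR-UAS-bla HEK293T cells in 2% charcoal-stripped FBS were stimulated with 1-alpha,25-dihydroxyvitamin D3 (3 nM final) plus compound for 16 h at 37 C. The beta-lactamase CCF4 readout was normalized to 50 nM agonist and DMSO, and Hill fits gave IC50.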

[4] = biological target: Thyroid hormone receptor beta (Homo sapiens) (UniProt P10828); experiment: qHTS assay for small molecule antagonists of thyroid hormone receptor beta signaling (AID 588547; active means well fitted inhibition curve with a large enough effect in the signal ratio, with a control signal flat, not every such curve was filed as active; the % refers to the signal ratio;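 further: cells stimulated with 0.4 nM T3 agonist during compound exposure; on the % scale 0 is the no-effect control and ±100 the full control effect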); conditions: TR-UAS-bla HEK293, beta-lactamase ratio, antagonist mode, 18 h
How it was run: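 TR-UAS-bla GripTite HEK293 cells in 2% charcoal/dextran FBS medium; compounds 0.59 nM to 92 uM with T3 at 0.4nM final, 18 h at 37 C. Beta-lactamase read by CCF4 fluorescence (460/530 nm); Hill fits gave IC50 and efficacy.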

[5] = qHTS assay for small molecule agonists of the antioxidant response element (ARE) signaling pathway (AID 651741; active means well fitted activation curve with a large enough effect in the signal ratio; the % refers to the signal ratio; further: potency means the concentration at half of the fitted maximal effect; on activation: % of control where 0% means no effect); conditions: HepG2 ARE-bla reporter, beta-lactamase FRET ratio, 16 h; series mostly up to 96 µM
How it was run: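 HepG2 ARE-bla reporter cells, 2,000/well; 5 h settle at 37 C/5% CO2; compound pin transfer (23 nL, DMSO); 16 h at 37 C; LiveBLAzer B/G FRET substrate, 2 h RT; fluorescence intensity read.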

[6] = qHTS assay for small molecule activators of the nuclear factor-kappa B (NF-kB) signaling pathway (AID 651749; active means well fitted activation curve with a large enough effect in the signal ratio; the % refers to the signal ratio; further: % of control where 0% means no effect); conditions: NF-kB-bla ME-180 cells, beta-lactamase FRET ratio, 16 h; activation: stronger effect = higher value
How it was run: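 NF-kB-bla ME-180 cells, 2,000/well; 23 nL compound or DMSO pinned; 16 hr, 37C/5% CO2; beta-lactamase FRET read-out.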

[7] = biological target: Androgen receptor (Homo sapiens) (UniProt P10275); experiment: qHTS assay for small molecule agonists of androgen receptor signaling (AID 588515; active means well fitted curve in the direction sought with a large enough effect in the signal ratio, with a control signal flat; the % refers to the signal ratio; further: on the % scale 0 is the no-effect control and ±100 the full control effect); conditions: AR-UAS-bla HEK293, beta-lactamase ratio, agonist 16 h; activation: stronger effect = higher value
How it was run: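 Stimulation of an AR-responsive β-lactamase reporter in GripTite HEK293 cells was measured after 16 h compound exposure at 37 °C, via CCF4 fluorescence after 2 h RT. EC50 from Hill fits, normalized to R1881 at 30 nM.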

[8] = biological target: Androgen receptor (Homo sapiens) (UniProt P10275); experiment: qHTS assay for small molecule antagonists of androgen receptor signaling (AID 588516; active means well fitted curve in the direction sought with a large enough effect in the signal ratio, with a control signal flat, not every such curve was filed as active; the % refers to the signal ratio; further: on the % scale 0 is the no-effect control and ±100 the full control effect); conditions: AR-UAS-bla HEK293, beta-lactamase ratio, antagonist mode, 16 h; series mostly up to 76.8 µM
How it was run: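 Antagonist-mode qHTS: inhibition of R1881 (10 nM)-driven beta-lactamase expression in GripTite HEK 293 cells is measured after 16 h; values are Hill-derived IC50s normalized between R1881 and DMSO wells.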

[9] = biological target: Bile acid receptor (Homo sapiens) (UniProt Q96RI1); experiment: qHTS assay for small molecule antagonists of farnesoid X receptor signaling (AID 588526); conditions: HEK293T FXR-UAS-bla, beta-lactamase ratio, antagonist mode; series mostly up to 76.7 µM; further: on the % scale 0 is the no-effect control and ±100 the full control effect
How it was run: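 Antagonist mode: titrated compounds tested against chenodeoxycholic acid stimulation (normalized to 50 uM CDCA and DMSO) in GeneBLAzer HEK293T cells for 16 h. Beta-lactamase read by CCF4 fluorescence; IC50 from Hill fits.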

Sequence of Vitamin D3 receptor (Homo sapiens) (P11473 whole entry, looked up): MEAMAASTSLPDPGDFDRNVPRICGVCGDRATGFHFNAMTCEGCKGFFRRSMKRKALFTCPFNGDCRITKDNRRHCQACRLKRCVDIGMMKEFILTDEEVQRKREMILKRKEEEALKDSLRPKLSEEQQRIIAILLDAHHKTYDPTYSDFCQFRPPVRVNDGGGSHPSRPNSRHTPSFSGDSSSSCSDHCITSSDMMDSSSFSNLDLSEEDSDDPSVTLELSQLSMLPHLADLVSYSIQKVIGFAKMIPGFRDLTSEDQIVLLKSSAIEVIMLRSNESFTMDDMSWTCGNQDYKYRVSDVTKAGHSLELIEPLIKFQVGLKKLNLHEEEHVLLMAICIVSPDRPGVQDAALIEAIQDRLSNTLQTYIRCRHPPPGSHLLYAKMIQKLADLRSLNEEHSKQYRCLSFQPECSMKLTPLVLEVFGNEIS
Sequence of Thyroid hormone receptor beta (Homo sapiens) (P10828 whole entry, looked up): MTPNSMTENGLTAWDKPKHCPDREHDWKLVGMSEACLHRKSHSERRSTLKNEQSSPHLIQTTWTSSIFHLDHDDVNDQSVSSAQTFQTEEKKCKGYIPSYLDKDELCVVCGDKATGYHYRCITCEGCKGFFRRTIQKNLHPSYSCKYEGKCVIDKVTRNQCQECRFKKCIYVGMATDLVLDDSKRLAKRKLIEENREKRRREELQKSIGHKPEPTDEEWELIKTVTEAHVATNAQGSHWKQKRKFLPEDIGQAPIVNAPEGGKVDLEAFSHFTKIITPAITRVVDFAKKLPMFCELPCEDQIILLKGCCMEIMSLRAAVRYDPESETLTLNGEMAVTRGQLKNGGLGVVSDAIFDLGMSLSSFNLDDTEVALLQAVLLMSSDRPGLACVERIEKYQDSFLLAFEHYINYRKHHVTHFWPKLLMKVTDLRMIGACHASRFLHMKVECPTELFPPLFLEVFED
Sequence of Peroxisome proliferator-activated receptor gamma (Homo sapiens) (P37231 whole entry, looked up): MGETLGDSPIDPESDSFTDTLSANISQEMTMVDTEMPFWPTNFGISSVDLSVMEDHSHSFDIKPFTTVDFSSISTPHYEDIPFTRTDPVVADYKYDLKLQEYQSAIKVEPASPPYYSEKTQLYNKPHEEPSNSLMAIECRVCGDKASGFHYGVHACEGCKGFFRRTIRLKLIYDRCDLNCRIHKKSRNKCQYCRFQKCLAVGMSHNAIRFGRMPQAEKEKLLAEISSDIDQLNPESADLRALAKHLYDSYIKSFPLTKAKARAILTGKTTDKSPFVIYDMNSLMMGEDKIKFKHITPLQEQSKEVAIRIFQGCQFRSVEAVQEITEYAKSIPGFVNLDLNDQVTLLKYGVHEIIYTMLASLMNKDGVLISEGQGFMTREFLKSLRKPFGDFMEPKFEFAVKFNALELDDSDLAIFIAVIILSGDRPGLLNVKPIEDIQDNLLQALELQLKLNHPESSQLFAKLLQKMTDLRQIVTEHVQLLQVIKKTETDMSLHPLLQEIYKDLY
Sequence of Bile acid receptor (Homo sapiens) (Q96RI1 whole entry, looked up): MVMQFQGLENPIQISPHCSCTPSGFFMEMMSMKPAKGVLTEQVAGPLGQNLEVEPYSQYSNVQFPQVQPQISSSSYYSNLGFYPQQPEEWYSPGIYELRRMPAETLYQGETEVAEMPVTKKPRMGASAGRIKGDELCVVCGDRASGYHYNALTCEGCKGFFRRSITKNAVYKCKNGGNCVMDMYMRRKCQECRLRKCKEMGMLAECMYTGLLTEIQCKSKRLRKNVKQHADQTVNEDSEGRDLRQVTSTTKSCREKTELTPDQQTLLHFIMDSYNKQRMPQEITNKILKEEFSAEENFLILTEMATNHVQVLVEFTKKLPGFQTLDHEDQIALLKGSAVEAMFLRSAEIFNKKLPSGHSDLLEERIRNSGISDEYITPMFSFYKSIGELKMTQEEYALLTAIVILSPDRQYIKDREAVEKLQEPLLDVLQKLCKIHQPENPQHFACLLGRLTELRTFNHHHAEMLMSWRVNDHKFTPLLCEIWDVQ
Sequence of Estrogen receptor (Homo sapiens) (P03372 whole entry, looked up): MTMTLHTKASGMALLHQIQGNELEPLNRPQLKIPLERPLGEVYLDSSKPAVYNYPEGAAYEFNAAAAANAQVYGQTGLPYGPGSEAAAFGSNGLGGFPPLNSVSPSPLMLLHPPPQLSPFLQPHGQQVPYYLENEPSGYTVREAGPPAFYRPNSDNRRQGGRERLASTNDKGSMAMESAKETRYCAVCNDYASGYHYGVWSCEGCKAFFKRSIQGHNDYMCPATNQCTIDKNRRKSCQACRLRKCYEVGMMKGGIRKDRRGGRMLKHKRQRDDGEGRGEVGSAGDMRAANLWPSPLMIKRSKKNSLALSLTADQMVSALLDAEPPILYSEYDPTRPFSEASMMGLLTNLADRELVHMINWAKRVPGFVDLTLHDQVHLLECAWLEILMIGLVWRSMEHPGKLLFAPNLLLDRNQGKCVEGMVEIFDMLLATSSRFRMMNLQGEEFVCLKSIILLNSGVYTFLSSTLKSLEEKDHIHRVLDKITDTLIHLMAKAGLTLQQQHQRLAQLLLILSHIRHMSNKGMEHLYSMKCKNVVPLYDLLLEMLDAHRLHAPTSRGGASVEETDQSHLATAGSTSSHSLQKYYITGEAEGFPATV
Sequence of Androgen receptor (Homo sapiens) (P10275 whole entry, looked up): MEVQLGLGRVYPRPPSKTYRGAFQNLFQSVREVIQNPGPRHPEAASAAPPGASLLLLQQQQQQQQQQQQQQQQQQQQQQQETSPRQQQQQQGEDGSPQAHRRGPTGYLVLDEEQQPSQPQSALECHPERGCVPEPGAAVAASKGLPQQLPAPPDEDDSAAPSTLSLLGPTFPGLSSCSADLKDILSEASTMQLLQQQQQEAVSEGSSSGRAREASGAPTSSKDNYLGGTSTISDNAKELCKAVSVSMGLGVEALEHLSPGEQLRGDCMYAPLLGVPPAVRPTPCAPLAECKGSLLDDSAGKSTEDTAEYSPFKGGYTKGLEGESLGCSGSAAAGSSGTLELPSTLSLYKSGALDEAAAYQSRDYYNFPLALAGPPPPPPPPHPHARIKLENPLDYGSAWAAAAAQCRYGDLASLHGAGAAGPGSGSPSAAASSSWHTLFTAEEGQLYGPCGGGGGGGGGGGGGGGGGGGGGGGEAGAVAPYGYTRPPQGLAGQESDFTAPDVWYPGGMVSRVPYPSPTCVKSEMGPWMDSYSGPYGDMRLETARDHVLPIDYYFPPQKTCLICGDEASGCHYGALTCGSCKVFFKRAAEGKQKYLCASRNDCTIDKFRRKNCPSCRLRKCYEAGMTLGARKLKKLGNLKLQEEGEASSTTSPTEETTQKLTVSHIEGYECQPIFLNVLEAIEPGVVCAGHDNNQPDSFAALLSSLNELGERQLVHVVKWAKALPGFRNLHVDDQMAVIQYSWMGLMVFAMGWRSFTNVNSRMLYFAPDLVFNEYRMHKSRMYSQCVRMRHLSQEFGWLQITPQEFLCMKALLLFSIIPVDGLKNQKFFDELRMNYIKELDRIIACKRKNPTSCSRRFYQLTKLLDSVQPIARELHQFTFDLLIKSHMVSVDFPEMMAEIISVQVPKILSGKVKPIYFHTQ

c1ccc2cc3ccccc3cc2c1
inactive: Potency [1] | Potency [2] | Potency [3] | activity change % (negative = inhibition) [4] -13.8% | Potency [5]

CCCCN(CCCC)CCCCCCN(CCCC)CCCC
inactive: Potency [1] | Potency [2] | Potency [3] | activity change % (negative = inhibition) [4] 10% | Potency [5]

COC(=O)C(C)Oc1ccc(Oc2ncc(C(F)(F)F)cc2Cl)cc1 (configuration not stated)
inactive: Potency [1] | Potency [2] | Potency [3] | Potency [5]

CCCCOC(=O)[C@@H](C)Oc1ccc(Oc2ccc(C(F)(F)F)cn2)cc1
inactive: Potency [1] | Potency [2] | Potency [3] | activity change % (negative = inhibition) [4] 6.28% and 7.31% | Potency [5] | activation [6] -0.296% and -2.63%

O=C(Cl)c1ccc(C(=O)Cl)cc1
inactive: Potency [1] | Potency [3] | activity change % (negative = inhibition) [4] 0.623%

Cc1nn(C)c(Oc2ccccc2)c1/C=N/OCc1ccc(C(=O)OC(C)(C)C)cc1
inactive: Potency [1] | activity change % (negative = inhibition) [4] -18.8%

C=C(C)C(=O)OCCCCCCCCCCCC
inactive: Potency [1] | Potency [2] | Potency [3] | activity change % (negative = inhibition) [4] 0.53% | activation [6] -0.811%

C[Si]1(C)O[Si](C)(C)O[Si](C)(C)O[Si](C)(C)O1
inactive: Potency [1] | Potency [2] | Potency [3] | activity change % (negative = inhibition) [4] 11% | Potency [5] | activation [6] 0.122%

C=CC(=O)OCC(C)OCC(C)OCC(C)OC(=O)C=C (configuration not stated)
inactive: Potency [1] | Potency [2] | Potency [3] | activity change % (negative = inhibition) [4] 0.874%

C=C(C)C(=O)OCCN(C)C
inactive: Potency [1] | Potency [2] | Potency [3] | activity change % (negative = inhibition) [4] 5.49%

CC(C)(C)c1cc(C(C)(C)C)c(O)c(C(C)(C)C)c1
inactive: Potency [1] | Potency [2] | activity change % (negative = inhibition) [4] -16.9%

O=S(=O)(O)c1ccc(N=Nc2cc(S(=O)(=O)O)c3ccccc3c2O)c2ccccc12
inactive: activation [7] 11.4% | outcome [8] | Potency [9] | Potency [2] | Potency [3] | activation [6] 0.356%

C#CCOC(=O)[C@@H](C)Oc1ccc(Oc2ncc(Cl)cc2F)cc1
inactive: Potency [1] | Potency [9] | Potency [2]

Cc1ccc(S(=O)(=O)C(I)I)cc1
inactive: Potency [1] | activation [6] -6%

COC(=O)C1CCC(C(=O)OC)CC1 (configuration not stated)
inactive: Potency [1] | Potency [9] | Potency [2] | Potency [3] | Potency [5] | activation [6] -2.67%

O=C1CCCCCCCCCCC1
inactive: Potency [1] | Potency [2] | activity change % (negative = inhibition) [4] 4.81% | Potency [5]

CCN(Cc1cccc(S(=O)(=O)O)c1)c1ccc(C(=C2C=CC(=[N+](CC)Cc3cccc(S(=O)(=O)[O-])c3)C=C2)c2ccccc2)cc1
inactive: Potency [1] | activity change % (negative = inhibition) [4] -4.54% | activation [6] -0.828%
active: Potency [5] 54.5 µM
